The values that follow come from PubChem BioAssay.

Each structure is given as a SMILES string. Activity calls are given as the source filed them.

Test [1] in a line: compound effects on lung adenocarcinoma cell viability – A549, calcein-AM fluorescence, 48 h, basal, profiling panel (AID 1162). The settings on record: higher = more signal.
Test [2] is described as follows: compound effects on differentiated 3T3-L1 adipocyte viability – cell-based, 3T3-L1 adipocytes, calcein-AM fluorescence, 48 h, basal, profiling panel (AID 1163). The settings on record: 3T3-L1 adipocytes viability, higher = more signal.
Test [3] in a line: compound effects on hepatocellular carcinoma cell viability – HepG2, calcein-AM fluorescence, 48 h, basal, profiling panel (AID 1164). The following applies: higher = more signal.
Test [4] can be described thus: compound effects on multiple myeloma cell viability – MM1S, calcein-AM fluorescence, 48 h, basal, profiling panel (AID 1165).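 Also: viability of MM1S multiple myeloma cells under basal unstimulated conditions.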 The settings on record: higher = more signal.
A short description of test [5]: calcein-AM signal in unstimulated myeloma cells – cell-based, calcein-AM fluorescence, 48 h, PK04 Diversity Set, profiling panel (AID 1166).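 Also: cells grown under basal conditions without added stimulus.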 The following applies: RPMI8226 myeloma viability, higher = more signal.
The nature of test [6]: JC-1 mitochondrial signal, unstimulated HepG2 cells – cell-based, JC-1 fluorescence, 24 h, 100 nL compound, profiling panel (AID 1167). The following applies: HepG2 mitochondrial potential, higher = more signal.
The nature of test [7]: JC-1 mitochondrial signal, unstimulated adipocytes – cell-based, JC-1 fluorescence, 3T3-L1 adipocytes, 24 h, 100 nL compound, profiling panel (AID 1168). The settings on record: JC-1 mitochondrial fluorescence, higher = more signal, called active from +8 up or from −8 down.
Test [8] in a line: JC-1 mitochondrial signal, unstimulated myeloma cells – cell-based, JC-1 fluorescence, RPMI8226, 24 h, 100 nL compound, profiling panel (AID 1169). The following applies: JC-1 mitochondrial potential fluorescence, higher = more signal.
Test [9] is described as follows: JC-1 mitochondrial signal, unstimulated MM1S myeloma – cell-based, JC-1 fluorescence, 24 h, 100 nL compound, profiling panel (AID 1170). The settings on record: MM1S mitochondrial potential, higher = more signal.
Test [10] in a line: resazurin metabolic signal in A549 cells – cell-based, resazurin fluorescence, 24 h, PK04 Diversity Set, profiling panel (AID 1171). The settings on record: A549 viability, higher = more signal, called active from +8 up or from −8 down.
Also: test concentration not given here.

Take `CCc1oc(CC[C@@H](CO)NC(=O)NCCn2cc(C3(O)CCCCC3)nn2)c(C(=O)OC)c1C(=O)OC`: the z-score in [1] is -0.0645; in test [2], -0.33; in [3] it was -0.68; in [4] it was -0.0035; in test [5], 0.0168; in test [6], -0.176. For the same compound, the z-score was -0.0732 (inactive) in [7], 0.756 in test [8], 0.14 in test [9] and -0.892 (inactive) in [10].

In the case of `CC1(C)[C@@H]2CC(C(O)C3C=CC4C(=O)N(c5ccccc5)C(=O)C4N3Nc3ccccc3)=C[C@H]1C2` (stereo not given in full), the z-score in test [1] was -1.66; in [2] it was -1.16; in test [3], -1.16; in [4] it was -0.528; in test [5], -0.209; in test [6], -1.79. Further, the z-score in test [7] was -1.46 (inactive); in test [8], 0.263; in test [9], -0.527; in test [10], -0.158 (inactive).

With `O=C1NC(=O)C2C1C=CC(C(O)Cc1ccccc1)N2Nc1ccc(Cl)cc1Cl` (stereo not given), the z-score in [1] was 0.447; in test [2], -0.0852; in test [3], -1.57; in test [4], -0.988; in [5], -0.388; in test [6], -1.73. For the same compound, the z-score is -0.00872 (inactive) in test [7], -0.371 in test [8], -0.375 in test [9] and -0.519 (inactive) in test [10].

For `CC(C)c1ccc(NN2C(C(O)c3cc(C(F)(F)F)cc(C(F)(F)F)c3)C=CC3C(=O)N(c4ccccc4)C(=O)C32)cc1` (stereo not given), the z-score was -2.37 in test [1]; 0.15 in test [2]; -3.12 in test [3]; -3.4 in test [4]; -4.14 in test [5]; -2.69 in test [6]. Moreover, the z-score is -0.414 (inactive) in test [7], -0.873 in [8], -1.57 in test [9] and -2.11 (inactive) in [10].

Take `COCCOC(=O)N1C(=O)[C@@]2(c3cc(C#Cc4ccc(OC)cc4)ccc31)[C@H](C(N)=O)[C@H]1C(=O)O[C@H](c3ccccc3)[C@H](c3ccccc3)N1[C@@H]2c1ccccc1OCCO`: the z-score was -1.25 in test [1]; 1.18 in [2]; -1.76 in test [3]; -2.32 in test [4]; -3.94 in test [5]; -1.79 in [6]. Moreover, the z-score is 2.99 (inactive) in [7], -0.994 in test [8], -1.38 in test [9] and -1.85 (inactive) in test [10].

For `O=C1NC(=O)C2C1C=CC(C(O)c1ccccc1)N2Nc1ccc(Cl)cc1Cl` (stereo not given), the z-score is 0.0862 in test [1]; -0.0715 in test [2]; -1.48 in test [3]; -3.55 in [4]; -3.28 in test [5]; -3.07 in test [6]. The z-score was -0.544 (inactive) in test [7], -1.09 in test [8], -1.59 in [9] and -1.92 (inactive) in test [10].

On to `COC(=O)[C@@]1(Cc2ccc(OC)cc2)[C@H]2c3cc(C(=O)N(C)C)n(CCN4CNCC4=O)c3C[C@H]2CN1C(=O)c1ccccc1`, for which the z-score in test [1] was -0.663; in [2], -0.261; in [3], -0.254; in test [4], 0.316; in [5], 0.177; in test [6], -0.812. In addition, the z-score is 0.489 (inactive) in test [7], -0.111 in test [8], -1.28 in test [9] and 0.367 (inactive) in test [10].

In the case of `C=C(CCCC)C(=O)CC[C@@H](OC(=O)c1cccnc1)c1ccc(CO)o1`, the z-score in test [1] was 0.274; in test [2], 0.149; in [3], 0.909; in test [4], -0.238; in [5], -0.156; in test [6], -1.35. The z-score in test [7] is -0.123 (inactive); in [8], 0.736; in test [9], -0.0347; in test [10] it was -0.192 (inactive).

For `C=CCOC(=O)[C@H]1[C@@H]2C(=O)O[C@@H](c3ccccc3)[C@@H](c3ccccc3)N2[C@@H](c2ccc(OCCOC(=O)[C@@H]3C[C@@H]4C(=O)N[C@@H](CCCC[N+](C)(C)C)C(=O)N4[C@@H]3c3ccc(O)cc3)cc2)[C@]12C(=O)Nc1ccccc12`, the z-score in test [1] is 1.23; in test [2], 1.53; in test [3], -0.265; in test [4] it was -1.07; in test [5], 0.95; in [6] it was -1.37. In addition, the z-score in test [7] was 0.396 (inactive); in [8] it was -0.923; in test [9] it was -0.504; in [10], 1.19 (inactive).

For the compound `COCCOC(=O)N1C(=O)[C@@]2(c3cc(C#CCNC(N)=O)ccc31)[C@H](C(=O)NC[C@H](O)c1ccccc1)[C@H]1C(=O)O[C@H](c3ccccc3)[C@H](c3ccccc3)N1[C@@H]2c1ccccc1OCCO`, the z-score in test [1] is 1.22; in test [2], 0.504; in [3], 0.829; in test [4], 0.837; in test [5], 0.676; in [6], -0.523. Besides, the z-score was 0.749 (inactive) in test [7], -0.548 in [8], -1.04 in test [9] and -0.0062 (inactive) in [10].

As to `C=CC[C@]12N=C(c3ccc(OCCCO)cc3)O[C@H]1c1ccccc1N(Cc1ccccc1)C2=O`, the z-score in [1] was -0.739; in test [2] it was -0.082; in [3] it was -0.957; in test [4], -3.44; in [5] it was -3.83; in test [6], -0.433. Besides, the z-score in [7] was 2.12 (inactive); in test [8] it was -0.982; in [9], -2.48; in test [10] it was -1.48 (inactive).

With `COc1ccc([C@H]2C[C@H]3C(Br)=C[C@@H]2C(=O)[C@]32CO2)cc1`, the z-score is 0.321 in test [1]; 0.0531 in test [2]; -0.193 in [3]; -2.75 in test [4]; -1.55 in [5]; -0.262 in [6]. The z-score in [7] was 0.558 (inactive); in [8], -0.556; in [9], -0.914; in [10], 0.217 (inactive).

Consider `COCCOC(=O)N1C(=O)[C@@]2(c3ccccc31)[C@H](c1ccc(O)cc1)N1[C@H](c3ccccc3)[C@H](c3ccccc3)OC(=O)[C@H]1[C@@H]2C(=O)NC[C@H](O)c1ccccc1`, for which the z-score is 0.205 in [1]; 1.15 in [2]; 0.311 in test [3]; -0.534 in [4]; -1.99 in test [5]; -1.02 in test [6]. Further, the z-score was -0.184 (inactive) in test [7], 0.266 in test [8], -0.142 in test [9] and -1.1 (inactive) in test [10].

For the compound `Cc1ccc(S[C@]2(C(=O)NC(C)C)CC(=O)N(Cc3ccccc3Cl)[C@@H]2c2ccc(CO)cc2I)cc1`, the z-score in test [1] was -0.0542; in test [2] it was -0.05; in test [3], -0.125; in test [4], -2.71; in test [5] it was -1.58; in [6] it was -1.08. For the same compound, the z-score was -0.443 (inactive) in test [7], -0.195 in test [8], -1.6 in test [9] and 1.11 (inactive) in test [10].

Consider `COc1cc(CO)cc(I)c1O[C@H]1C=C(C(=O)NCCO)C[C@@H](N(CCN2CCOCC2)C(=O)C2CCOC2)[C@@H]1O` (stereo not given in full), for which the z-score in test [1] is 0.736; in test [2], -0.917; in [3], 0.51; in [4], 0.317; in test [5] it was 0.402; in [6] it was 1.05. Also, the z-score was 0.57 (inactive) in test [7], 0.0404 in test [8], 0.684 in test [9] and -0.435 (inactive) in [10].
